High-throughput results: PubChem BioAssay, National Center for Advancing Translational Sciences (NCATS)
RGS4 inhibitor – human RGS4 inhibition; P49798; Transcreener GDP fluorescence polarization, RGS4-accelerated GTP hydrolysis; Potency, µM (doses to about 114 µM), for inactives: at the top dose activity change, negative = inhibition, usual class: inhibitors; hit rate 0.039% among 390,000; AID 504845; further: potency means the concentration at half of the fitted maximal effect; on the % scale 0 is the no-effect control and ±100 the full control effect; nearly all actives have a fitted effect of over 75% in size
Target sequence (P49798 whole entry, looked up): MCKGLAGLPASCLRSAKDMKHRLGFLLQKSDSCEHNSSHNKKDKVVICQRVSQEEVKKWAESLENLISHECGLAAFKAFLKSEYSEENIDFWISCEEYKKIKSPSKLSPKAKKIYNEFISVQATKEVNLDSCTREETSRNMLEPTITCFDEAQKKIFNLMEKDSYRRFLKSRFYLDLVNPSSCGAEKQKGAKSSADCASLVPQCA
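MLSMR compounds (23 nl, pin-transferred) preincubated 10 min at room temperature with a 500nM (2x) first reagent, then RGS4 at 900nM (2x) plus Transcreener GDP mix added; fluorescence polarization (620/688 nm) read before and after 90 min at 30 °C.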
TSHR antag – human thyrotropin receptor antagonism; P16473; AID 504810; activity change, negative = inhibition, % at 11.5 µM; hit rate 0.2% among 330,000; TSHR-expressing cells, TSH-stimulated cAMP HTRF, 2 h; stronger effect = lower value;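 active means activity change below a set negative limit, meaning inhibition stronger than a set level, cut at about -70% in these data; inconclusive means activity change between two set negative limits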; further: on the % scale 0 is the no-effect control and ±100 the full control effect
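Freshly harvested TSHR cells receive pin-tooled compound, then EC80 TSH at 4nM final. After 2 hours at 37 deg C, antibody in lysis buffer and cAMP-d2 are added; 30 minutes at ambient temperature precede the HTRF read.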
GRP78 ERSR act – induces the endoplasmic reticulum stress response in human glioma cells | U87-MG GRP78 promoter luciferase reporter, 16 h | Potency, µM, for the others: top-dose activation, usual class: activators | hit rate 0.02% among 420,000 | AID 602332; further: potency means the concentration at half of the fitted maximal effect; series mostly up to about 76 µM; % of control where 0% means no effect; nearly all actives have a fitted effect of over 35% in size
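Stably transfected U87-MG glioma cells carrying a GRP78-based luciferase sensor; 16 h compound incubation. Luminescence end-point read 10 min after Bright-Glo addition at room temperature.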
TCR activator – activators of T cell receptors; primary human leukocytes, anti-CD3, IL-2 HTRF, 48 h; Potency, µM (top dose mostly 9.22 µM), for inactives: at the top dose activation of IL-2 secretion, hits mostly activators; 330,000 tested, under 10 active; AID 504894; further: % of control where 0% means no effect
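Compounds are tested in HTS on primary human leukocytes co-incubated with a-CD3 beads for 48 hr. IL-2 output is measured by time-resolved FRET.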
pAkt inh – inhibitors of Akt phosphorylation | Neuro2A IGF-stimulated pAkt S473 HTRF, 20 min; stronger effect = lower value | activity change, % for hits at 50 µM | hit rate 0.32% among 360,000 | AID 651550; in the data active means activity change below about -80%; inconclusive means mostly about -51% to -80%; further: on the % scale 0 is the no-effect control and ±100 the full control effect
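Neuro2A cells in DMEM with 0.5% FBS, overnight at 37 deg C, given compound at single 50 µM final, then IGF (6 nM final) for 20 min at 37 deg C. Lysed; phospho-Akt Ser473 by HTRF after 24 h, 665/615 ratio.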
LDHA block – inhibitors of human lactate dehydrogenase A | P00338 | purified LDHA, NADH/diaphorase-resazurin fluorescence; stronger effect = lower value | activity change, % (values are at about 110 or 230 µM) | hit rate 0.15% among 480,000 | AID 1347041; in the data active means activity change below about -30%; inconclusive means mostly about -25% to -30%;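 further: plate controls were DMSO wells for no effect and wells without enzyme for full effect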
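Remaining NADH was detected by diaphorase (0.133 mg/mL) converting 37 µM resazurin to fluorescent resorufin, read at 0 and 20 minutes. The preceding 5-minute room-temperature reaction used 2 nM LDHA, 0.2 mM sodium pyruvate and 0.06 mM NADH at pH 7.4.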
Starred values were filed as active, the others as inactive; i = inactive; u = inconclusive; x = no result given; [ ] = dose if it differs, or a comment. Hits are enriched below; roughly 0.55% of the tested compounds scored in any of these assays. Unless noted, the call rests on the fitted dose curve; in most records, active means well fitted curve in the direction sought with a large enough effect; inconclusive means small, poorly fitted or top-dose-only effect, or another doubt; inactive means no such curve, though single readings can be large; an effect the other way counts as inactive or inconclusive.

SMILES	RGS4 inhibitor	TSHR antag	GRP78 ERSR act	TCR activator	pAkt inh	LDHA block
Fc1ccc2[nH]c3c(NCCN4CCOCC4)ncnc3c2c1	-17%[56.9 µM]	-6	-6%	x	i	-35*
CC(C)Oc1ccc2ccccc2c1/C=C(\C#N)c1nc2ccccc2[nH]1	x	x	x	x	x	-30*
CN1CCN(C(=O)C2CCCN(S(=O)(=O)c3ccc(Br)cc3)C2)CC1 (stereo not given)	-4%	14	-4%	-9%	i	-6
O=C1Cc2cc(CCN3CCN(c4nsc5ccccc45)CC3)c(Cl)cc2N1	17µM*	-21	-12%	x	x	x
O=C(CN1CCN(C(=O)c2ccccc2)CC1)Nc1cc(S(=O)(=O)N2CCCC2)ccc1Cl	-2%	-21	-2%	4%	i	-1
O=C(Nc1cc(C(F)(F)F)ccc1-n1cncn1)c1ccc(-c2ccccc2)cc1	-30%[56.9 µM]	19	-6%	x	i	-2
Cc1cc(C(C)(C)C)ccc1OCCOCCN1CCCC1	-2%	7	-3%	-4%[46.1 µM]	i	-11
CC(=O)Nc1ccc(C(=O)CSc2ncn(-c3ccccc3)n2)cc1	-7%	5	0%	1%	-120%*	-2
C[n+]1c(/C=C/c2ccc3c(c2)OCO3)ccc2ccccc21	4%	16	-2%	x	i	-33*
Cc1cc(C)c2c(NC(=O)CCl)nn(C)c2n1	-15%	0	40µM*	3%	i	-5
COc1ccc2c(CNc3ccc(C)cc3)cc(=O)oc2c1	x	x	x	x	x	9
Fc1ccc(C=Nc2cccc3c(N=Cc4ccc(F)cc4)cccc23)cc1	x	x	x	x	x	18
CCCc1[nH][nH]c(=O)c1C(c1cccc(Cl)c1)C(C#N)C#N (stereo not given)	u	-15	14%	1%	i	-5
Cc1ccccc1NC(=S)c1ccc2ccccc2n1	0%	-25	-1%	-2%	i	-9
COc1ccc(CC(=O)OCC(=O)c2ccc3c(c2)OCCCO3)cc1	x	x	x	x	x	-30*
Cc1cc(C)nc(N(C#N)CCOc2ccccc2)n1	17%	x	-1%	-22%	i	-8
CCCC(=O)N1CCN(c2ccc(NC(=O)c3cc4ccccc4o3)cc2Cl)CC1	-17%	-87*	-14%	5%	i	-3
Cc1ccc(CSc2nnc(-c3ccc(NS(=O)(=O)c4ccccc4)cc3)o2)cc1	6%	-9	2%	18%[46.1 µM]	i	-1
O=C(CN(Cc1ccco1)C(=O)CNS(=O)(=O)c1ccccc1)NCc1ccccc1	28%	5	-3%	2%	-120%*	0
Cc1ccc(-n2cc(C(=O)c3ccc(F)cc3)nn2)cc1Cl	-17%	15	0%	2%	-121%*	-6
O=C(O)CCCC(=O)Nc1nc(-c2ccc(F)cc2)cs1	-29%	10	-6%	-5%	-115%*	-10
Cc1cc(C)cc(N2C(=O)C3C4C=CC(C4)C3C2=O)c1 (stereo not given)	-39%	1	-5%	-4%	-104%*	-4
COc1ccc(OC)c(NC(=O)c2cc3c(OC)c(OC)c(OC)cc3[nH]2)c1	x	x	x	x	x	14
CCOc1ccc(CNC(=O)CCn2c(=O)oc3ccccc32)cc1OC	12%	-2	0%	3%	-105%*	-6
O=C(N/N=C/c1cc(Br)cc(Cl)c1O)c1ccc2c(c1)OCO2	u	x	-2%	1%	i	-32*
SMILES	RGS4 inhibitor	TSHR antag	GRP78 ERSR act	TCR activator	pAkt inh	LDHA block
CC(C)(C)NC(=O)COc1ccccc1C#N	9%	5	-1%	-1%	i	-5
CCc1ccc(CNC(=O)c2cc3cc(C)ccc3[nH]2)cc1	x	x	x	x	x	9
CN(C)CCCN(Cc1ccc(Cl)cc1Cl)Cc1ccc(Cl)cc1Cl	x	x	x	x	x	0
O=C1CCN(C(=O)Nc2cccc(Cl)c2)N1	-24%	6	4%	1%	-120%*	2
CCNc1cc(=O)n(C)c(=O)n1C	-44%	-10	-5%	6%	-122%*	-6
Cc1ccc(NC(=O)Nc2cn(CC(C)C)c(=O)c3ccccc23)c(C)c1	x	x	x	x	x	-22
